The nature of experiment [1]: P-glycoprotein substrates identified in KB-8-5-11 adenocarcinoma cell line, qHTS therapeutic library screen (AID 1346987). Further: nearly all actives have a fitted effect of over 65% in size. On activity change, negative = cytotoxicity: series mostly up to about 44 µM; on the % scale 0 is the no-effect control and ±100 the full control effect. In short, it runs like this:
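Luminescence from CellTiter-Glo, read 5 min after addition, quantified survival of KB-8-5-11 (P-gp-overexpressing) cells exposed to compounds for 72 h. AC50 was derived from concentration-response curves.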

Experiment [2] relates to Zika virus NS2B-NS3 protease (unlinked complex). The experiment in a line: Primary screen GU Rhodamine qHTS for Zika virus inhibitors: Unlinked NS2B-NS3 protease assay (AID 1347159). Further: nearly all actives have a fitted effect of over 60% in size. Further: potency means the concentration at half of the fitted maximal effect. In short, it runs like this:
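Unlinked NS2B/NS3, 25 nM; Rhod110 peptide, 1.5 microM; compounds, up to 114 microM. Reaction run 15 min at RT in 10 mM Tris-HCl pH 8.0, 0.01% Tween 20; kinetic fluorescence change fitted with a 4-parameter Hill model.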

A short description of experiment [3]: Confirmatory screen NINDS Rhodamine qHTS for Zika virus inhibitors (AID 1347161). Further: potency means the concentration at half of the fitted maximal effect; nearly all actives have a fitted effect of over 60% in size. In short, it runs like this:
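Aprotinin served as in-plate control. Conditions: 25 nM linked NS2B-NS3, pH 8.0 Tris buffer, titrated compounds, 15 min preincubation and 15 min reaction with 1.5 microM Rhod110 substrate at room temperature.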

The subject of experiment [4] is Zika virus NS2B-NS3 protease (linked construct). The experiment is described as follows: Primary screen NINDS Rhodamine qHTS for Zika virus inhibitors (AID 1347160). Further: nearly all actives have a fitted effect of over 55% in size. Further: potency means the concentration at half of the fitted maximal effect. In short, it runs like this: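 Single-chain NS2B-NS3 protease, 25 nM, pH 8.0; compounds preincubated 15 min. Activity: Rhodamine110 release from 1.5 microM substrate over 15 min, room temperature, data fitted to 4-parameter Hill.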

Inconclusive results are not listed. A number with no mark means an inactive call. The source made the active and inactive calls. The call rests on the fitted dose curve; in most records, active means well fitted curve in the direction sought with a large enough effect; inconclusive means small, poorly fitted or top-dose-only effect, or another doubt; inactive means no such curve, though single readings can be large; an effect the other way counts as inactive or inconclusive. *1 amine or outer side, *2 acyl side, *3 side chain or, on linkers, in order; H or OH if unused. Where a SMILES comes first, the peptide text is derived from it. [ ]: non-standard residue; d: D form. X13 = O=C(C(CC(O)CO)O[*:1])[*:2]; NMeV = CN[CH](C(=O)O)C(C)C; NMeA = CN[CH](C)C(=O)O; βAla = NCCC(=O)O

This is an account of results in PubChem BioAssay (NCATS).

Consider `CC1=C2CC3C(CCC3(C)O)C(C)(O)CC2OC1=O` (stereo not given), for which the Potency entry in experiment [1] and in experiment [2] was “inactive” in each case. Besides, in experiment [3], the Potency is 44.1 µM (active).
For the compound `COC(=O)[C@]1(C)CCC[C@@]2(C)[C@@H]3CC[C@@H]4C[C@@]3(CC[C@@H]21)C[C@H]4C(=O)O`, the Potency entry in experiment [1], in experiment [2] and in experiment [4] was “inactive” in each case.
Take `CC(C)(O)c1ccc2c(c1)C(=O)C[C@H]1[C@](C)(C(=O)O)CCC[C@]21C`: the Potency result in experiment [1], in experiment [2] and in experiment [4] was “inactive” in each case.
With `CC1=C2C(=O)C=C(CO[C@@H]3O[C@H](CO)[C@@H](O)[C@H](O)[C@H]3O)[C@@H]2[C@H]2OC(=O)[C@H](C)[C@@H]2CC1`, the Potency result in experiment [1], in experiment [2] and in experiment [4] was “inactive” throughout.
On to `CC(C)Oc1ccc(-c2nc(-c3cccc4c3CCC4NCCC(=O)O)no2)cc1C#N` (stereo not given), for which the Potency result in experiment [1] and in experiment [4] was “inactive” in each case.
`CC1(C)CC[C@]2(C(=O)OC3OC(CO)C(O)C(O)C3O)CC[C@]3(C)C(=CCC4[C@@]5(C)C[C@@H](O)[C@H](OC6OC(C(=O)O)C(O)C(O)C6O)C(C)(C)C5CC[C@]43C)[C@@H]2C1` (stereo not given in full): the activity change, negative = cytotoxicity in experiment [1] is 8.55% [at 9.29 µM]. The Potency entry in experiment [2] and in experiment [4] was “inactive” throughout.
`CC12CC(c3ccoc3)OC(=O)C1CCC1(C)C2CCC(O)C1(C)O` (stereo not given): the Potency entry in experiment [1] and in experiment [4] was “inactive” each time.
For `COc1cncc(C#Cc2ccccn2)c1`, the Potency result in experiment [1], in experiment [2] and in experiment [4] was “inactive” in each case.
For the compound `COc1cc(/C=C/C(=O)O[C@@H]2O[C@H](CO)[C@@H](O)[C@H](O)[C@H]2O)ccc1O`, in experiment [1], the Potency entry is “inactive”. In addition, in experiment [4], the Potency was 8.91 µM (active).
Consider `CC(C)=C1CC2[C@](C)(CC[C@@H](OC(=O)C3(C)OC3C)[C@@]2(C)O)CC1=O` (stereo not given in full), for which the Potency entry in experiment [1], in experiment [2] and in experiment [4] was “inactive” throughout.
`CC(C)c1ccc2c(c1)CCC1[C@](C)(C(=O)O)CCC[C@]21C` (stereo not given in full): the Potency result in experiment [1] is “inactive”. Moreover, the figures for the Potency in experiment [2] and in experiment [4] were 20 µM (active) and 12.4 µM (active), respectively.
Regarding `NC(=O)NCCCC(NC(=O)Cc1ccccc1)C(=O)O` (stereo not given), the Potency result in experiment [1], in experiment [2] and in experiment [4] was “inactive” in each case.
In the case of `CC1CC(=O)[C@]2(O)C(C(=O)OCCc3ccc(O)cc3)=CO[C@@H](O[C@@H]3O[C@H](CO)[C@@H](O)[C@H](O)[C@H]3O)[C@H]12` (stereo not given in full), the Potency result in experiment [1] and in experiment [4] was “inactive” in each case.
Take `C/C=C(\C)C(=O)OC1C(C)C2(O)C3C=C(C)C(=O)C3CC(CO)=CC2C2C(C)(C)C12OC(C)=O` (stereo not given): the Potency entry in experiment [1], in experiment [2] and in experiment [4] was “inactive” throughout.
`OC[C@@]1(O)CO[C@H](OC[C@H]2O[C@@H](OC(CCCCc3ccc(O)cc3)CCc3ccc(O)cc3)[C@H](O)[C@@H](O)[C@@H]2O)[C@@H]1O` (stereo not given in full): the Potency result in experiment [1], in experiment [2] and in experiment [4] was “inactive” each time.
As to `COc1ccc(OC2OC(CO[C@@H]3O[C@@H](C)[C@H](O)[C@@H](O)[C@H]3O)C(O)C(O)C2O)cc1OC` (stereo not given in full), the Potency entry in experiment [1] and in experiment [4] was “inactive” in each case.
Consider `CC1=CC2=C(C)C(=O)C(C)(O)C(O)C2CO1` (stereo not given), for which the Potency result in experiment [1] and in experiment [4] was “inactive” in each case.
For `C[C@@H]1O[C@@H](O[C@H]2[C@@H]3C=CO[C@@H](O[C@@H]4O[C@H](CO)[C@@H](O)[C@H](O)[C@H]4O)[C@@H]3[C@@]3(CO)O[C@@H]23)[C@H](O)[C@H](O)[C@H]1OC(=O)/C=C/c1ccc(O)cc1`, the Potency entry in experiment [1], in experiment [2] and in experiment [4] was “inactive” in each case.
Turning to `CCC(C)C1NC(=O)C2CCCN2C(=O)C(CC(O)CO)OC(=O)CCNC(=O)C(C)N(C)C(=O)C(C(C)C)N(C)C1=O` (stereo not given) (cyclo([X13]PI[NMeV][NMeA][βAla]); configuration not given here), the Potency entry in experiment [1], in experiment [2] and in experiment [4] was “inactive” each time.
With `O=C(OCC1=C[C@@H](O)[C@@H]2C=CO[C@@H](O[C@@H]3O[C@H](CO)[C@@H](O)[C@H](O)[C@H]3O)[C@H]12)c1ccc(O)cc1`, the Potency result in experiment [1] and in experiment [4] was “inactive” throughout.
As for `C[C@H]1[C@H](C)C[C@@H](C(=O)O)C2CC[C@]3(C)C(=CC[C@@H]4[C@@]5(C)CC[C@H](O)C(C)(C)[C@@H]5CC[C@]43C)[C@@H]21` (stereo not given in full), the Potency result in experiment [1] and in experiment [4] was “inactive” in each case.
As for `CC[C@@H]1C(=O)O[C@]23C=C[C@@H]4C(C(=O)OC)=CO[C@H](O[C@@H]12)[C@@H]43`, the Potency entry in experiment [1] and in experiment [4] was “inactive” throughout.
On to `CC1CC(=O)[C@]2(O)C(C(=O)OCCc3ccc(O)c(O)c3)=CO[C@@H](O[C@@H]3O[C@H](CO)[C@@H](O)[C@H](O)[C@H]3O)[C@H]12` (stereo not given in full), for which the Potency result in experiment [1] and in experiment [4] was “inactive” each time.
Consider `CC(=O)Nc1cccc2c1c(Sc1ccc(Cl)cc1)c(C)n2CC(=O)O`, for which the Potency entry in experiment [1] and in experiment [4] was “inactive” throughout.
For the compound `C=C(C)C1Cc2c(ccc3c2OCC(c2ccc(O)cc2O)C3)O1` (stereo not given), the Potency entry in experiment [1] and in experiment [4] was “inactive” in each case.
As for `C=C1Cc2c(Cl)cc3[nH]c4c5c3c2[C@@]2(O)[C@@H]1C[C@@H]2C(C)(C)O[C@H]5C1CC[C@@]2(O)[C@@]35O[C@@H]3[C@H]3OC(C)(C)[C@H]3O[C@H]5CC[C@]2(C)[C@@]41C` (stereo not given in full), the Potency entry in experiment [1] and in experiment [4] was “inactive” throughout.
